Reference: PubChem BioAssay (EPA / NIEHS)
Calls of active or inactive are those of the source. Rule for the calls: active = hit-call score of the fitted dose curve at least 0.9, where 1 is the maximum; inactive = score below 0.9.

Tests used:
[1] = ATG_CRE_CIS: Attagene CIS-FACTORIAL HepG2 Assay for human cAMP Responsive Element (CRE) binding protein 3 (AID 2282926); conditions: HepG2 CRE cis-reporter, Attagene multiplexed mRNA; actives raise or lower the signal
Summary of the method: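 Readout: fluorescently labelled reporter transcripts resolved by capillary electrophoresis after RT-PCR, taken 24 h post-dosing in transfected HepG2. Endogenous transcription factor activity drives each cis-element reporter; gain or loss of signal fitted relative to DMSO control.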

[2] = target: CCAAT/enhancer-binding protein beta (Homo sapiens) (UniProt P17676); assay: ATG_C_EBP_CIS: Attagene CIS-FACTORIAL HepG2 Assay for human CCAAT/Enhancer Binding Protein (C/EBP) beta (AID 2282927); conditions: HepG2 Attagene cis-factorial transcription factor reporter; actives raise or lower the signal
Summary of the method: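 Endogenous transcription factor activity in human liver HepG2 cells is inferred from induction of a CEBPB-linked reporter mRNA. Exposure lasts 24 h; activity is fitted in both directions relative to DMSO.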

[3] = ATG_CMV_CIS: Attagene CIS-FACTORIAL HepG2 Assay for human CMV (Internal Marker) (AID 2282928); conditions: HepG2 CMV promoter reporter, transcription factor profiling; actives raise or lower the signal;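 note: endpoint acts as a background internal control marker rather than a target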
Summary of the method: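 24 h chemical treatment, HepG2 with transient multi-reporter transfection; RNA → oligo(dT) RT → PCR → 6-FAM extension → HpaI digest → CE fluorescence. Bidirectional fit, DMSO negative control.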

[4] = ATG_DR4_LXR_CIS: Attagene CIS-FACTORIAL HepG2 Assay for human Liver X Receptor (LXR), DR4 submotif (AID 2282929); conditions: HepG2 Attagene DR4 cis-reporter, mRNA transcription; actives raise or lower the signal
Summary of the method: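 Readout: reporter transcript fluorescence after RT-PCR and capillary electrophoresis, fitted bidirectionally against DMSO controls. Human HepG2 liver cells carried transiently transfected multiplexed reporter constructs; endogenous transcription factor activity measured 24 h post-dosing.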

[5] = target: Aryl hydrocarbon receptor (Homo sapiens) (UniProt P35869); assay: ATG_Ahr_CIS: Attagene CIS-FACTORIAL HepG2 Assay for human Aryl Hydrocarbon Receptor (Ahr) (AID 2282930); conditions: HepG2 AhR cis-factorial reporter transcription; actives raise or lower the signal
Summary of the method: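 Transient MRTU transfection of HepG2 → 24 h compound exposure → total RNA, oligo(dT) RT → PCR, 6-FAM extension, HpaI cut → CE fluorescence. DMSO = baseline; bidirectional curve fit.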

[6] = ATG_AP_1_CIS: Attagene CIS-FACTORIAL HepG2 Assay for human Activator Protein 1 (AP-1) (AID 2282931); conditions: HepG2 Attagene cis-factorial AP-1 reporter mRNA; actives raise or lower the signal
Summary of the method: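 Reporter transcripts were measured 24 h after dosing by RT-PCR and capillary electrophoresis of fluorescent fragments. Cells: HepG2 carrying transfected cis-regulated reporter constructs reading endogenous factor activity. Gain or loss fitted against DMSO.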

[7] = ATG_AP_2_CIS: Attagene CIS-FACTORIAL HepG2 Assay for human Activator Protein 2 (AP-2) (AID 2282932); conditions: HepG2 AP-2 cis-reporter, Attagene transcription factor profiling; actives raise or lower the signal
Summary of the method: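 Transiently transfected HepG2 cells are exposed to chemical for 24 h. Reporter transcripts are then measured as fluorescence following RT-PCR and capillary separation, and gain- or loss-of-signal is fitted relative to DMSO.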

[8] = ATG_BRE_CIS: Attagene CIS-FACTORIAL HepG2 Assay for human Bone Morphogenetic Protein (BMP) Response Element (BRE) (AID 2282933); conditions: HepG2 BMP response element reporter, Attagene transcription factor profiling; actives raise or lower the signal
Summary of the method: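 HepG2 cells transiently transfected with CIS reporter units (endogenous TF activity, BMP response element), dosed 24 h. Reporter mRNA quantified by RT-PCR, fluorescent labelling and capillary electrophoresis; bidirectional fit vs DMSO baseline.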

[9] = target: Retinoic acid receptor alpha (Homo sapiens) (UniProt P10276); assay: ATG_DR5_RAR_CIS: Attagene CIS-FACTORIAL HepG2 Assay for human Retinoic Acid Receptor Alpha (RARE), DR5 submotif (AID 2282934); conditions: HepG2 Attagene cis-factorial RARE DR5 reporter, mRNA; actives raise or lower the signal;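 for AC50: reporter responds to endogenous RAR alpha beta and gamma in HepG2 not RARA alone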
Summary of the method: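 Transient MRTU transfection of HepG2; 24 h compound treatment; TriZol RNA, oligo(dT) RT, PCR, FAM labelling, capillary electrophoresis. Bidirectional fit vs DMSO. Endogenous TF activity at DR5 RARE.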

[10] = target: Transcription factor E2F1 (Homo sapiens) (UniProt Q01094); assay: ATG_E2F_CIS: Attagene CIS-FACTORIAL HepG2 Assay for human E2F Transcription Factor 1 (AID 2282935); conditions: HepG2 Attagene cis-reporter, E2F reporter RNA transcripts; actives raise or lower the signal
Summary of the method: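 Fluorescent RT-PCR products, digested with HpaI for 2 h at 37 C, are separated by capillary electrophoresis. Source RNA comes from transfected HepG2 cultures treated for 24 h.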

[11] = ATG_E_Box_CIS: Attagene CIS-FACTORIAL HepG2 Assay for human Enhancer Box (E-box) (AID 2282936); conditions: HepG2 E-box cis-reporter transcription, actives raise or lower the signal
Summary of the method: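 Fluorescent reporter fragments separated by capillary electrophoresis gave the signal; mRNA came from HepG2 cells transfected with cis-element reporters and treated 24 h. Curves fitted bidirectionally relative to DMSO controls.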

[12] = ATG_M_61_CIS: Attagene CIS-FACTORIAL HepG2 Assay for M61 Transcription Factor (Internal Marker) (AID 2282937); conditions: HepG2 Attagene CIS-FACTORIAL M61 internal marker reporter; actives raise or lower the signal
Summary of the method: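 Readout: fluorescent reporter mRNA fragments resolved by capillary electrophoresis after RT-PCR. Transiently transfected human HepG2 cells carried MRTU constructs reporting endogenous TF activity; 24 h chemical exposure; gain or loss of signal fitted relative to DMSO.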

[13] = ATG_EGR_CIS: Attagene CIS-FACTORIAL HepG2 Assay for human Early Growth Response 1 (EGR1) (AID 2282938); conditions: HepG2 Attagene CIS-FACTORIAL EGR reporter mRNA; actives raise or lower the signal
Summary of the method: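 Read-out: fluorescent reporter-mRNA fragments resolved by capillary electrophoresis after RT-PCR, 24 h post-dose in transiently transfected HepG2. Endogenous transcription-factor activity reported via cis-element-regulated reporter units; gain or loss fitted relative to DMSO.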

[14] = ATG_M_19_CIS: Attagene CIS-FACTORIAL HepG2 Assay for M19 Transcription Factor (Internal Marker) (AID 2282939); conditions: HepG2 Attagene CIS-FACTORIAL M19 internal marker reporter; actives raise or lower the signal
Summary of the method: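 HepG2 cells transiently transfected with cis-regulated multiplexed reporter units, dosed 24 h. Reporter mRNA quantified by RT-PCR and capillary electrophoresis; internal background marker fitted bidirectionally versus DMSO.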

[15] = ATG_ERE_CIS: Attagene CIS-FACTORIAL HepG2 Assay for Estrogen Response Element (ERE) (AID 2282940); conditions: HepG2 ERE cis-reporter, Attagene RNA transcript; actives raise or lower the signal
Summary of the method: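 HepG2 cells transiently transfected with multiplexed cis-element reporter units, measuring endogenous transcription factor activity; ERE reporter mRNA quantified after 24 h exposure by RT-PCR, fluorescent labelling, HpaI digestion and capillary electrophoresis. Bidirectional change versus DMSO.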

[16] = ATG_Ets_CIS: Attagene CIS-FACTORIAL HepG2 Assay for human Erythroblast Transformation Specific (ETS) (AID 2282941); conditions: HepG2 ETS cis-reporter transcription, actives raise or lower the signal
Summary of the method: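 Cis-regulated reporter mRNA induction in HepG2 (transient transfection), 24 h exposure, RT-PCR plus capillary electrophoresis detection; DMSO serves as negative control and baseline.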

[17] = target: Hepatocyte nuclear factor 3-beta (Homo sapiens) (UniProt Q9Y261); assay: ATG_FoxA2_CIS: Attagene CIS-FACTORIAL HepG2 Assay for human Forkhead box A2 (FOXA2) (AID 2282942); conditions: HepG2 cis-reporter transcription factor activity, 24 h; actives raise or lower the signal
Summary of the method: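 Readout: fluorescent reporter transcripts resolved by capillary electrophoresis after RT-PCR. Transiently transfected HepG2, 24 h compound exposure, endogenous TF activity at cis promoter elements. Gain or loss of signal fitted relative to DMSO.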

[18] = ATG_FoxO_CIS: Attagene CIS-FACTORIAL HepG2 Assay for human Forkhead box O (FoxO) (AID 2282943); conditions: HepG2 Attagene cis-reporter, FoxO element, mRNA; actives raise or lower the signal
Summary of the method: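 HepG2, transient MRTU transfection (cis element, endogenous TFs). Dose 24 h. TriZol RNA → oligo(dT) RT → PCR → 6-FAM primer extension → HpaI cut → CE. Gain/loss vs DMSO.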

[19] = ATG_GATA_CIS: Attagene CIS-FACTORIAL HepG2 Assay for human GATA Binding Protein (AID 2282944); conditions: HepG2 GATA cis-element reporter, Attagene multiplex mRNA; actives raise or lower the signal
Summary of the method: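 HepG2 cells transiently transfected with multiplexed cis-element reporter units measure endogenous GATA activity; after 24 h compound exposure, reporter mRNA quantified by RT-PCR and capillary electrophoresis. Changes fitted in both directions vs DMSO.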

Measured: AC50

Sequence of CCAAT/enhancer-binding protein beta (Homo sapiens) (P17676 whole entry, looked up): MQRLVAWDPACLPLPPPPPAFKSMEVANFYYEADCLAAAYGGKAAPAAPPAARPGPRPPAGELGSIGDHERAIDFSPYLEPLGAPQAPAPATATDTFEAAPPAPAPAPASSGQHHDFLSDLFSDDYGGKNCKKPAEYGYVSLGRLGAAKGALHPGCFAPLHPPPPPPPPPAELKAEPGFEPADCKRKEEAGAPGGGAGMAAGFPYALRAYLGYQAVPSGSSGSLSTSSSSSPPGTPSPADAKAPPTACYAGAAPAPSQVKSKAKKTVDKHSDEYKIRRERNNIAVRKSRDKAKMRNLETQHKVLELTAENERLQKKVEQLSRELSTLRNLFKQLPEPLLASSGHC
Sequence of Retinoic acid receptor alpha (Homo sapiens) (P10276 whole entry, looked up): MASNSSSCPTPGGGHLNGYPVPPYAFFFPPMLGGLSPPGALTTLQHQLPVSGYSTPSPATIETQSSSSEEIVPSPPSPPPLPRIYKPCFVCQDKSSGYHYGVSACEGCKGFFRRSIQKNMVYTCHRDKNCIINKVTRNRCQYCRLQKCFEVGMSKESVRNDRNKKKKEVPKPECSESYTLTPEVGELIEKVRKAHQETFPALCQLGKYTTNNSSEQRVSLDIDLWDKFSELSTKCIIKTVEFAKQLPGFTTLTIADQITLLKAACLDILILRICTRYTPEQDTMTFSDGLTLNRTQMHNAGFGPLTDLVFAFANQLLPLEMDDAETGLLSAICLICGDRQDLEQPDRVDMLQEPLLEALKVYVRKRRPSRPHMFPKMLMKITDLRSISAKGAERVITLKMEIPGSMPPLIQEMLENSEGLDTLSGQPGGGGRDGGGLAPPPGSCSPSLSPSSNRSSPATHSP
Sequence of Aryl hydrocarbon receptor (Homo sapiens) (P35869 whole entry, looked up): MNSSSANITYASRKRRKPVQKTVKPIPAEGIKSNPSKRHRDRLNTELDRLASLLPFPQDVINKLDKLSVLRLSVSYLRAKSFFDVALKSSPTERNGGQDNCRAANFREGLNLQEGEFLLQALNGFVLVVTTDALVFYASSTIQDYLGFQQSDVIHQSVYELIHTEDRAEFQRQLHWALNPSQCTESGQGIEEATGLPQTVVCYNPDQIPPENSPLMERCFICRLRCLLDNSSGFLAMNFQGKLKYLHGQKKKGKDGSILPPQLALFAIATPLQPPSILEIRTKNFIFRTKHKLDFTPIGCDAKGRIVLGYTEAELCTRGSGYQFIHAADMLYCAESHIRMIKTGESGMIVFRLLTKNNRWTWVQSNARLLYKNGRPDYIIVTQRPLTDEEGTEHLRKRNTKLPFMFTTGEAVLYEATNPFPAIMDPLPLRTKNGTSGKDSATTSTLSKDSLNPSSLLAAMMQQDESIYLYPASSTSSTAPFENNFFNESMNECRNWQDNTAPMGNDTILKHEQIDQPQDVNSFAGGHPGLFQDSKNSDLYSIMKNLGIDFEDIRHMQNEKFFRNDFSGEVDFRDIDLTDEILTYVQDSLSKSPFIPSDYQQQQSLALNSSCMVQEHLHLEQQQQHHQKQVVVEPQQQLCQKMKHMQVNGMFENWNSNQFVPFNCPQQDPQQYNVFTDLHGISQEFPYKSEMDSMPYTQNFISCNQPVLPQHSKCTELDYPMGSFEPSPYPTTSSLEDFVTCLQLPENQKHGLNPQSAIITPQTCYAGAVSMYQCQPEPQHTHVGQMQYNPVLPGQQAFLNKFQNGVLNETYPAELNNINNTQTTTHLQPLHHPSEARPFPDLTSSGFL
Sequence of Transcription factor E2F1 (Homo sapiens) (Q01094 whole entry, looked up): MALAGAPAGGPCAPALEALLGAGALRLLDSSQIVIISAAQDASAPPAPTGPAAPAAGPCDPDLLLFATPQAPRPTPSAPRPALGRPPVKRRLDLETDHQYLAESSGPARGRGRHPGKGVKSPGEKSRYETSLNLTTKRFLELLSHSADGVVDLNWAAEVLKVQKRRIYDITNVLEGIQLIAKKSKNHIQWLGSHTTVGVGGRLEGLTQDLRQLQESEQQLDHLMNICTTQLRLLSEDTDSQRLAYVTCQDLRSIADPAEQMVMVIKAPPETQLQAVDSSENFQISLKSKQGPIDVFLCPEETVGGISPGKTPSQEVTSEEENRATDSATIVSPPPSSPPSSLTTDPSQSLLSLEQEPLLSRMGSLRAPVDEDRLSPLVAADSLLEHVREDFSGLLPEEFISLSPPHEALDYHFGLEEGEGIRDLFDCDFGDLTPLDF
Sequence of Hepatocyte nuclear factor 3-beta (Homo sapiens) (Q9Y261 whole entry, looked up): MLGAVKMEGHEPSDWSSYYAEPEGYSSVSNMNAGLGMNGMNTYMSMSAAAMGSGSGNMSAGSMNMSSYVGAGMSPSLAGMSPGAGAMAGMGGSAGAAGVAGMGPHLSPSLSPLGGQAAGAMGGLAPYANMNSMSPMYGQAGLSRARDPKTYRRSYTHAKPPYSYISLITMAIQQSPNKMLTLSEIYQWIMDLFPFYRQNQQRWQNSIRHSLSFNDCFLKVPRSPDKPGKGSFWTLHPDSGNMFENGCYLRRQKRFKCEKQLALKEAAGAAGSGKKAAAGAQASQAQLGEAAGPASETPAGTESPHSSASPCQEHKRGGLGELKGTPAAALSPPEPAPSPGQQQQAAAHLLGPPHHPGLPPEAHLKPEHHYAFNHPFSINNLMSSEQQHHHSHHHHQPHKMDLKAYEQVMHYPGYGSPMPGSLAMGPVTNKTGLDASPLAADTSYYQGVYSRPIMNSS

N#Cc1cc(Br)c(O)c(Br)c1
active: [1] 33.5 µM | [2] 18.8 µM | [5] 50 µM | [6] 50 µM | [8] 38.9 µM | [15] 6.61 µM
inactive: all other assays above

CS/C(C)=N/OC(=O)N(C)SN(C)C(=O)O/N=C(\C)SC
inactive: all assays above

CCc1nn(C)c(C(=O)NCc2ccc(C(C)(C)C)cc2)c1Cl
active: [1] 0.378 µM | [2] 1.19 µM | [3] 0.171 µM | [6] 0.117 µM | [8] 0.578 µM | [9] 0.425 µM
inactive: all other assays above

C=CCC1=C(C)[C@@H](OC(=O)[C@@H]2[C@@H](C=C(C)C)C2(C)C)CC1=O
active: [1] 7.32 µM | [9] 2.87 µM
inactive: all other assays above

COc1nc(NC(C)C)nc(NC(C)C)n1
inactive: all assays above

CCOC(=O)C(Cl)Cc1cc(-n2nc(C)n(C(F)F)c2=O)c(F)cc1Cl (configuration not stated)
active: [15] 50 µM
inactive: all other assays above

COc1cnc(OC)n2nc(NS(=O)(=O)c3c(OCC(F)F)cccc3C(F)(F)F)nc12
not listed: [9]
inactive: all other assays above
